Compound activity (PubChem)
GLP-1R agonist: qHTS of GLP-1 Receptor Agonists; Potency, µM (highest dose often 45.6 µM), inactives show top-dose activation, hits mostly activators; HEK293 GLP-1R CRE-luciferase, luminescence, 4-6 h; cells express a hypersensitive GLP-1R form; 380,000 tested, 0.007% active; Glucagon-like peptide 1 receptor (Homo sapiens), P43220; AID 624172, 2012; also: % of control where 0% means no effect
Target sequence (P43220 whole entry, looked up): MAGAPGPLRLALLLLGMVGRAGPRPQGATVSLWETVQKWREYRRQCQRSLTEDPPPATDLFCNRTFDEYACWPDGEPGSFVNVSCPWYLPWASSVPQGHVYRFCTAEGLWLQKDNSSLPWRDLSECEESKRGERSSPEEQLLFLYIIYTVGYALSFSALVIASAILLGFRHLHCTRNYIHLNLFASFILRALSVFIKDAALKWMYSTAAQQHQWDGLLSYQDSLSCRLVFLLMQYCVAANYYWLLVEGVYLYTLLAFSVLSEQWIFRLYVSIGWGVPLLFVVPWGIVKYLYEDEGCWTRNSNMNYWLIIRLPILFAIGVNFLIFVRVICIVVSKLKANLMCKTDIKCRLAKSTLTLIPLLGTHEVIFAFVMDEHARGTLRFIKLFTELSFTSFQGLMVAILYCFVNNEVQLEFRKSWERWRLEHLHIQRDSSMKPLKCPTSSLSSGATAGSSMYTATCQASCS
HEK293 tox: qHTS of GLP-1 Receptor Inverse Agonists: Cytotox Screen. 410,000 tested, 0.13% active. HEK293 cAMP-luciferase reporter cells, luminescence, 24 h. AID 624418, 2012. Potency, µM (series often up to 38.3 µM), for the others: at the highest dose activity change, negative = inhibition, most hits filed as inhibitors;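 also: loss of luciferase light is scored as toxicity; % is scaled to controls: 0 for no effect and ±100 for the full control effect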
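Seeding density was 200 cells/uL; after overnight-length (12 h) culture, 23 nL compounds went on for 24 h at 37 °C. Readout used a luciferase detection reagent, luminescence taken after 12 min at room temperature.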
GLP-1R inv ag: qHTS of GLP-1 Receptor Inverse Agonists (Inhibition Mode). Glucagon-like peptide 1 receptor (Homo sapiens), P43220. HEK293 GLP-1R CRE-luciferase, luminescence, 24 h; GLP-1R form is constitutively active. Potency, µM (series often up to 38.3 µM), without a hit: at the highest dose activity change, negative = inhibition, hits mostly inhibitors. 410,000 tested, 1.6% active; also: % is scaled to controls: 0 for no effect and ±100 for the full control effect; nearly all actives have a fitted effect of over 55% in size
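Inverse agonists were sought by their lowering of basal cAMP reporter luciferase output in HEK293 cells stably carrying constitutively active human GLP-1R, after 24 h compound treatment.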
Active calls of the source: *; i = inactive; u = inconclusive; x = not tested or not shown; [ ] = another dose, or the depositor's remark. In the library only some 1.7% were active in any assay of this set; here they are far more common. Calls follow the shape of the dose curve; as a rule, active = well fitted curve in the direction sought with a large enough effect; inconclusive = small, poorly fitted or top-dose-only effect, or another doubt; inactive = no such curve, though single readings can be large; an effect the other way counts as inactive or inconclusive. Potency is read from the fitted curve at half-maximal effect.

SMILES | GLP-1R agonist | HEK293 tox | GLP-1R inv ag
CC(C)c1ccc(Nc2ncc3c(n2)CCN(C(=O)Nc2ccc(F)c(Cl)c2)C3)cc1 | -8% | u | u
CCOc1ccc(-c2cc(C)[n+](CCO)c(-c3ccc(OCC)cc3)c2)cc1 | -3% | -16% | -24%
CCN(c1ccccc1)S(=O)(=O)c1ccc(C(=O)NC2CCN(Cc3ccccc3)CC2)cc1 | -2% | u | u
C=C1C(=O)O[C@@H]2C[C@@H](C)[C@@H]3C=CC(=O)[C@@]3(C)[C@@H](O)[C@H]12 | -10% | u | 2.5µM*
Cc1ccc(-c2nnc(Nc3ccc(OC(F)(F)Cl)cc3)c3ccccc23)cc1S(=O)(=O)NC(C)(C)CO | -4% | -29% | u
COc1ccc(CCNCc2ccc(SC)cc2)cc1 | -3% | 4% | -18%
O=C(CN1C(=O)CN=C(c2ccccc2)c2ccccc21)Nc1cccc(C(F)(F)F)c1 | x | -14% | u
O=C1c2ccccc2C(=O)c2ccccc21 | 23% | x | x
NCCc1c[nH]c2ccccc12 | 9% | 0% | -6%
CC1=C(C(=O)OCC(C)C)C(c2cccs2)NC(=S)N1 (stereo not given) | -3% | u | u
O=C(Nc1cccc(Cl)c1)c1cc(S(=O)(=O)NCCc2ccc(Cl)cc2)ccc1F | -3% | u | 5.6µM*
Cc1ccsc1C(=O)C1CCCN(Cc2cccc(-n3cccn3)c2)C1 (stereo not given) | 21% | 4% | 7.9µM*
CCOC(=O)C1=C(Cn2cnc3ccccc32)NC(=O)NC1c1cc(C)ccc1C (stereo not given) | -6% | 11µM* | u
COc1ccc(C2C=C(c3ccccc3)Nc3nc(NC(=O)/C=C/c4ccccc4Cl)nn32)cc1 (stereo not given) | x | 37% | 20%
O=C(C1CCN(S(=O)(=O)c2ccc(Br)s2)CC1)N1CCN(c2cccc(C(F)(F)F)c2)CC1 | x | -3% | u
CNC(C)Cc1ccc2c(c1)OCO2 (stereo not given) | -1%[110 µM] | x | x
COc1ccc2c(c1)CCc1c(C(=O)Nc3c(C)nn(Cc4ccccc4C)c3C)noc1-2 | x | -2% | 10µM*
CC12CC(c3ccccc3O1)N(C(=O)c1ccco1)C(=S)N2c1ccc(F)cc1 (stereo not given) | -7% | u | 10µM*
OC1CCC(Nc2ccn3nc(-c4cccc(OCc5ccccc5)c4)cc3n2)CC1 (stereo not given) | -2% | -20% | u
NC(Cc1ccc(Oc2cc(I)c(O)c(I)c2)c(I)c1)C(=O)O (stereo not given) | -4% | x | x
O=C(CN1CCN(c2ccc([N+](=O)[O-])cc2)CC1)Nc1ccccn1 | 16% | 110% | -17%
CC(=O)c1ccc(NC(=O)CSc2nc(=O)cc(N)n2-c2ccccc2)cc1 | 10% | 1% | 30%
CCc1cc(-c2nnn(CCC3COCCO3)c2CC)cc(CC)c1-c1cn(Cc2ccc3ccccc3c2)nn1 (stereo not given) | 10% | 4% | u
COc1ccc(-c2[nH]ncc2N=Nc2ccccc2)cc1 | 8% | u | -11%
CN(C)C1(CNC(=O)c2ccc(NS(=O)(=O)c3ccc(Cl)c(Cl)c3)cc2)CCCCC1 | -4% | -5% | u
SMILES | GLP-1R agonist | HEK293 tox | GLP-1R inv ag
COc1cccc(/C=N/Nc2ccc([N+](=O)[O-])cc2)c1O | 6% | u | 1.8µM*
C[C@@H]1CN([C@H](C)CO)S(=O)(=O)c2ccc(C#Cc3ccccc3F)cc2O[C@H]1CN(C)C(=O)c1ccc2c(c1)OCO2 | 1% | u | u
CCN(CC)S(=O)(=O)c1ccc(NN=C(C#N)C#N)cc1 | -22% | -10% | u
CC(Sc1ncnc2sccc12)C(=O)Nc1ccc(S(=O)(=O)N2CCOCC2)cc1 (stereo not given) | 25% | -7% | 78%
CCn1nc(-c2cccs2)nc2c(=O)n(C)c(=O)nc1-2 | -28% | u | 2.8µM*
Cc1ccc(C(=O)Nc2nc3ccccc3[nH]2)cc1 | -6% | -13% | 1.3µM*
COc1cc(NC(=O)c2cccc3c(-c4cccnc4)coc23)cc(OC)c1OC | -12% | u | u
C[C@@H]1CN([C@H](C)CO)C(=O)Cc2cc(NC(=O)Nc3ccccc3)ccc2O[C@@H]1CN(C)Cc1ccc2c(c1)OCO2 | -10% | u | u
CN1C2CCC1CC(OC(=O)c1cccc(O)c1)C2 (stereo not given) | -2% | -7% | u
CCOc1ccc(-c2nc(CSCC(=O)NCCc3ccc(OCC)c(OCC)c3)c(C)o2)cc1 | x | -5% | u
COc1cccc(Nc2nc(C(N)Cc3ccc(F)cc3)cs2)n1 (stereo not given) | -5% | -24% | u
